Reference: ChEMBL document CHEMBL3988442, “University of Dundee, Small-Polar-MMV Screening Library” (2021)
In all, about 38,000 compounds went through this assay and about 1,200 (3.2%) showed an effect of 50% or more. The median lay at about -58%. The sample as a whole holds a higher share of strong results than the screen did.

system: Plasmodium falciparum; assay: Calibr Malaria Delayed Death Assay SOP; type: functional, organism-based; set-up: scale not given: in the data most compounds retested in dose-response had high values; details: concentration 4.99e-06 (unit not given; other assays of the set use mol/L)

Row | Compound | Percent Effect [%]
1 | COc1nn(C)cc1-c1nnc(SCc2cccnc2)n1C | -46.9
2 | OCCOc1ccccc1CN1CCCC(O)(CO)C1 (stereo not given) | -48.41
3 | Cc1sc2nc(C(F)(F)F)nc(N3CCCN(C)CC3)c2c1C | 75.15
4 | CC(=O)c1ccc(-n2c(C)cn(CCS(C)(=O)=O)c2=O)cc1 | 3.074
5 | C=Cc1ccc(CN2C(=O)C3(CCNCC3)Nc3ccccc32)cc1 | 87.33
6 | O=C(NCCN1CCOCC1)c1ccc(-n2ccc3ccccc32)s1 | 6.644
7 | O=C(N1CCN(CCO)CC1)C1(O)Cc2ccccc2C1 | -7.059
8 | Cc1cc(NC(=O)CN2CCCC2c2noc(C(C)C)n2)no1 (stereo not given) | -88.6
9 | O=C1CCCN1Cc1nnc2n1CCCN(C(=O)c1ccco1)C2 | -1.82
10 | CCN1C(=O)CCCC12CCCN(C(=O)c1ccncc1F)C2.O=C(O)C(F)(F)F (stereo not given) | -52.32
11 | Cc1noc(C)c1CN1CC2(CCN(Cc3c[nH]cn3)CC2)CC1=O | -101.4
12 | N#Cc1c(SCCN2CCOCC2)sc2c(O)cc(O)nc12 | 20.53
13 | Cc1ccc(CN2Cc3nnn(C)c3C(COCC(=O)N(C)C)C2)s1.O=C(O)C(F)(F)F (stereo not given) | -90.04
14 | CNC(=O)NC(C)c1c(F)cccc1Cl (stereo not given) | -107.4
15 | Cn1cc(CN2CCCC3(COCCN(c4cccnc4)C3)C2)cn1.O=C(O)C(F)(F)F.O=C(O)C(F)(F)F (stereo not given) | -73.12
16 | CN1C[C@H]2N(c3ncccn3)CCC[C@@]2(C(=O)NCC2CC2)C1.O=C(O)C(F)(F)F | -55.87
17 | NC(=O)c1nc(-c2cccc(Cl)c2)oc1N | -143.3
18 | CN(Cc1noc(C2CC2)n1)CC1CCN(CCO)CC1 | -111.1
19 | COc1cccc(CN2CC(=O)N(c3ccccc3C)CC2C)c1OC (stereo not given) | 52.42
20 | CCC(=O)NCC(CC)Oc1cccc(F)c1 (stereo not given) | -6.3
21 | O=C(c1cn(-c2ccccc2Cl)nn1)N1CCN(CCO)CC1 | -52.43
22 | O=C(O)C(F)(F)F.c1cnc(N2C[C@H]3CCN(CC4CC4)C[C@H]3C2)cn1 | 16.16
23 | CC(C)CC(CO)NS(=O)(=O)Cc1ccon1 (stereo not given) | -57.79
24 | Oc1cccc(CNC2CCN(CCc3ccncc3)CC2)c1 | -23.71
25 | CC(O)CN1CCN(Cc2cccc(C(=O)N(C)C)c2)CC1 (stereo not given) | -48.6
26 | COc1ccc(-n2cccn2)c(CN2CCOCC(CN(C)C)C2)c1 (stereo not given) | 78.01
27 | CCC[C@H]1CN(S(=O)(=O)c2ccccc2)C[C@@H]1N | 16.03

Row | Compound | Percent Effect [%]
28 | Cc1cnc(N2CCC3(CC2)CN(Cc2cccs2)CCO3)nc1.O=C(O)C(F)(F)F.O=C(O)C(F)(F)F | -40.39
29 | O[C@@H]1CN(CC2=Cc3cc(Cl)ccc3OC2)CC[C@H]1N1CCCCCC1 | -10.35
30 | Cc1cc(CN2CCC(CNS(=O)(=O)c3ccc(Br)s3)CC2)c(C)o1 | 91.4
31 | COCc1ncc(CN2CCC(Oc3ccc(OC)cc3)CC2)cn1 | -166.1
32 | O[C@H]1[C@H](NCCc2ccccn2)c2ccccc2C12CCNCC2 | -35.06
33 | CN(CCO)Cc1cc(Cl)ccc1OCC(O)CN1CCCCCC1 (stereo not given) | 81.18
34 | CN(C)C(=O)C1(Oc2ccc(Cl)cc2)CCNCC1 | 48.49
35 | CCC(OC)C(=O)NCc1cc2n(n1)CCCN(C1CCCCC1)C2 (stereo not given) | -16.19
36 | CO[C@H]1CCN(Cc2c(C)noc2C)[C@@H]2CN(Cc3cccnc3)C[C@H]12.O=C(O)C(F)(F)F.O=C(O)C(F)(F)F.O=C(O)C(F)(F)F | -19.09
37 | O=C(c1ccc(F)c(Cl)c1)N1C[C@@H]2CC[C@H](C1)N(Cc1ccccc1)C2 | 73.05
38 | CN(C)CC1(O)CCCN(c2noc(-c3ccccc3)n2)CC1 (stereo not given) | -4.701
39 | Cc1noc(C)c1CCCNc1cnccn1 | -49.46
40 | CCCN(Cc1ccccn1)Cc1ccccc1OC | -102.5
41 | COCCNC(=O)C1CN(C(N)=O)Cc2ccnn2C1 (stereo not given) | -83.21
42 | O=C(Cn1nc(N2CCOCC2)ccc1=O)Nc1nccs1 | -91.76
43 | CCc1ccsc1C(=O)NC(C#N)CC(C)C (stereo not given) | -81.49
44 | Cc1cccc(NC(=O)c2sc(C)nc2C)n1 | -70.67
45 | CC(CNC(=O)NCc1ccoc1)N1CCc2sccc2C1 (stereo not given) | -8.458
46 | Cc1ccnc(OCC(=O)N2CCCC2)n1 | -75.67
47 | CC(C)N1CCC2(CC1)CC(NS(C)(=O)=O)c1ccccc1O2.O=C(O)C(F)(F)F (stereo not given) | -16.02
48 | CCS(=O)(=O)N1CCC2(CC1)c1ncc(-c3cccnc3)n1CCN2C | -142.7
49 | CC(C1CCN(Cc2ccc(OC(F)F)cc2)CC1)N1CCOCC1 (stereo not given) | -27.61
50 | O=C(Nc1ccncc1)NC1CCN(c2ccccc2OC(F)F)C1 (stereo not given) | 64.77
51 | O=C(O)C(F)(F)F.O=S(=O)(C1CC1)N1C[C@H]2CCC[C@@]2(COCc2ccccn2)C1 | 2.137
52 | CCN(CCN1CCOCC1)C(=O)c1cccnc1 | -63.54
53 | CC1=C(CCN2C[C@H](O)[C@@H](N3CCOCC3)C2)C(C)(C)CCC1 | 77.23
54 | Cc1ccc(C)c(Oc2ccc(CNC(=O)C3CCC(=O)N3)cn2)c1 (stereo not given) | -45.06

Row | Compound | Percent Effect [%]
55 | Cc1nnc(CN2CCN(Cc3nccn3C)CC2)n1C | -20.51
56 | COc1cccc([C@H]2CN(C(C)=O)[C@@H]3CCN(Cc4ccsc4)C[C@H]23)c1.Cl | 72.65
57 | O=S(=O)(C1CC1)N1CCC2(COCc3cnc(NCC4CC4)nc32)C1 (stereo not given) | -35.4
58 | O=C(c1ccc(F)cc1)N1CCOC(c2nc(-c3ncccn3)no2)C1 (stereo not given) | -155.2
59 | COc1ccc(C)cc1NC(=O)Nc1cnc(N2CCCC2)nc1 | -31.15
60 | CCC(c1ccc(F)cc1F)N1CCN(CCO)CC1 (stereo not given) | 33.11
61 | COCC(=O)NC1CC2(CCN(CCF)CC2)Oc2ccccc21.O=C(O)C(F)(F)F (stereo not given) | -129.2
62 | COc1ccc(NC(=O)N(CCO)Cc2ccsc2)cc1 | -36.74
63 | CCS(=O)(=O)N1CCc2ccc(NC(=O)Nc3cccc(C)c3)cc21 | -42.73
64 | Cc1ccc2cccc(S(=O)(=O)N(C)C3CCCN(C)C3)c2n1 (stereo not given) | 32.17
65 | CN(C)[C@H]1CCN(c2ccnc(C(=O)NCc3ccco3)c2)C1 | -104.8
66 | CC(Cn1cccn1)NC(=O)NCc1ccnc(OC2CCCC2)c1 (stereo not given) | -91.81
67 | CC(NC1(CNC(=O)OC(C)(C)C)CCOCC1)c1ccccc1 (stereo not given) | -63.28
68 | CCn1cc(CN2CCCC(COc3ccccc3F)C2)cn1 (stereo not given) | 72.55
69 | CC(C)c1nnc2sc(CC3CN(C(C)C)CCO3)nn12 (stereo not given) | -105.6
70 | CN1CCC(N2CCC(C(=O)N(C)C)CC2)CC1.O=C(O)C(F)(F)F.O=C(O)C(F)(F)F | -35.37
71 | COC(=O)CN1Cc2cc3c(cc2NCCC1=O)OCO3 | -54.83
72 | COCc1cc(CNCc2c(C)n(CC(C)C)c3ccccc23)n[nH]1 | -32.81
73 | CCn1cc(NS(=O)(=O)c2ccc(Br)s2)c(C(=O)NCC(C)C)n1 | -19.45
74 | O=C(O)C(F)(F)F.O=C(O)C(F)(F)F.c1ccc(COC[C@@H]2CCC[C@]23CN(Cc2nccs2)CCO3)nc1 | -24.57
75 | COC(=O)c1cc(OC)c(OC)cc1NCc1c(C)noc1C | -119.4
76 | Cn1c2c(c(=O)n1C)CN(C(=O)c1cnccn1)CCC2 | -106.6
77 | O=c1[nH]cnc2[nH]c(N3CCCCC3)nc12 | -26.61
78 | CCOCC1CN(CC2CC2)Cc2nn(C)cc21.O=C(O)C(F)(F)F (stereo not given) | -95.19
79 | Nc1nc2c(c(NCc3cnc4c(c3)CCC4)n1)CCNC2 | -34.51
80 | CC(C)CC(C)NCc1cccnc1N1CCN(c2ccccn2)CC1 (stereo not given) | 55.01
81 | CC(C)C1Nc2ccccc2C(=O)N1CC(=O)Nc1nc2c(s1)CCC2 (stereo not given) | 15.72

Row | Compound | Percent Effect [%]
82 | CC(C)(C)OC(=O)N1CCCc2ccc(NCc3ccon3)cc21 | -36.28
83 | CC(C)N1CCC2(CC1)C(=O)N(c1cccnc1)c1c(F)cccc12.Cl | 48.28
84 | CN1CCN(S(=O)(=O)c2cccc(F)c2)c2cnccc21 | 11.1
85 | COc1cc(CNCc2ccc(C(C)O)cc2)cc2c1OCO2 (stereo not given) | 7.669
86 | Cc1cccc(CNC2CCCc3c2cnn3Cc2ccccc2)c1.Cl (stereo not given) | 64.5
87 | COc1ccc(Nc2c[nH]c(=O)[nH]c2=O)cc1 | -70.96
88 | Cc1cnn(CCNCC(O)c2ccc(C(F)(F)F)cc2)c1 (stereo not given) | 71.82
89 | CC(C)CCNC(=O)NC(C)c1nncn1C (stereo not given) | -95.25
90 | CCCn1cc(S(=O)(=O)N[C@H]2CN(CC(N)=O)C[C@@H]2C2CC2)cn1 | -97.89
91 | O=C(c1ccccn1)N1CCN(c2cnnc(N3CCCC3)c2)CC1 | -112.9
92 | Cc1cccc(-n2cc(CN3CCN(C)[C@@H]4CS(=O)(=O)C[C@@H]43)cn2)c1 | -99.09
93 | I.c1ccc(Sc2ccc3c(c2)OCO3)c(CNC2=NCCN2)c1 | 83.34
94 | Cl.O=C1CC2(CCCNC2)C(=O)N1Cc1ccc(F)cc1 (stereo not given) | -29.07
95 | O=C(CNc1ccccc1Cl)Nc1cc(-n2cnnn2)ccc1F | -95.2
96 | O=C(CNc1cc(-n2cnnn2)ccc1F)Nc1ccccc1Cl | -49.6
97 | C[C@@H]1CN(C2(C(=O)N3CCOCC3)Cc3ccccc3C2)C[C@H](C)O1 | -24.87
98 | COc1c(CNC2CCCc3ccccc32)c(C(C)C)nn1C (stereo not given) | 63.84
99 | O=C(C1CC1)N1CCC(c2nc(-c3ccccc3)n[nH]2)CC1 | -99.03
100 | CCC(=O)N1CC[C@H]2[C@H](C[C@@H](Cn3cccn3)N2c2nccs2)C1.O=C(O)C(F)(F)F.O=C(O)C(F)(F)F | -17.69
101 | CC(C)=CCN1CCC2(CC1)CC(=O)N(Cc1cc(F)cc(F)c1)C2 | 74
102 | CN(Cc1noc(C2CC2)n1)C1CCN(CCc2cccs2)C1 (stereo not given) | -58.32
103 | O=C(Cc1ccccc1Cl)NCCN1CCC(c2cccs2)CC1 | 62.17
104 | CCN1Cc2ccccc2CC2(CCN(CC(=O)O)CC2)C1=O.O=C(O)C(F)(F)F | -102.3
105 | CCN1CCOC(CNCc2ccccn2)C1 (stereo not given) | -142.7
